Consider 62 compounds from PubChem BioAssay AID1259343 (VanderVen Lab, College of Veterinary Medicine, Cornell …, 2017).

Among all 6,200 compounds or so, about 2,900 (47%) were called active. So high a share suggests a set chosen from earlier hits. This is one part of the list. Values without a mark were called inactive. Rule as the data show it: active = inhibition above about 50%; inactive = the rest.

The experiment is described as follows: Mycobacterium tuberculosis growth inhibition, primary screen (AID 1259343). As to conditions: inhibition: at 10 µM, hits give high values; outcome: 10 uM.
As for `COc1ccccc1OCCCN1C(=O)C2(OCCCO2)c2ccccc21`, the inhibition is 40.7%.
For the compound `CC(C)c1ccc(-c2nnc(N)s2)cc1`, the inhibition was 72.1% (active).
With `CCN=c1scc(-c2ccc(OC(F)F)cc2)n1N=Cc1ccc2c(c1)OCO2` the figure was -4.29%.
With `c1csc(COc2ccc3c(C4CC4)noc3n2)c1`, the inhibition is 82.4% (active).
To `Cc1ccc(OCc2cc(C(=O)NCc3nc4ccccc4s3)no2)cc1C` belongs 92.1% (active); to `CCCCc1nnc(-c2cc3ccccc3[nH]2)o1`, 18.4%.
For `NC(=S)NN=Cc1ccc(-c2nc3ccccc3s2)o1`, the inhibition was 67.3% (active).
To `O=C(NCC1COc2ccccc2O1)c1ccc2c(c1)CCC2` (configuration not stated) belongs 66.8% (active).
To `C=CCNC(=S)NN=Cc1ccc2c(c1)OCCO2` belongs 23.3%; to `C#CCCCCCCCCCCCC(O)CC(O)COC(C)=O` (configuration not stated), 93.3% (active).
With `Cc1ccc(-c2noc(COc3ccc(C(C)C)cc3)n2)cc1`, the inhibition is 95.7% (active).
Take `Cc1ccc(OCc2cc(C(=O)NC(C)c3nc(-c4ccccc4)no3)no2)cc1C` (configuration not stated): the inhibition was 23%.
As to `O=S(=O)(/C=C/C=C/Sc1ccccc1)c1ccccc1`, the inhibition is 90.4% (active).
`COc1ccccc1-c1cc(C(=O)O)nc2cc(-c3ccc(Cl)cc3)nn12`: the inhibition was 43.3%.
As to `N#CC1(C(=O)Nc2nc(-c3cccc(C(F)(F)F)c3)cs2)CCCC1`, the inhibition was 55.5% (active).
For `CCCSc1nnc(-c2c(Cl)c(CC)nn2C)s1`, the inhibition is 52.5% (active).
To `CC(OC(=O)c1cc(Cl)c(O)c(Cl)c1)c1ccc(F)cc1` (configuration not stated) belongs 45.8%; to `CN(C)CCCOc1ccc(-c2nnc3ccc(-c4cccc(Oc5ccccc5)c4)cn23)cc1`, 66.5% (active); to `Cc1noc(C)c1CN1CCN2C=C(C(=O)Nc3ccc(-n4cccc4)cc3)OC2=NC1=O`, 30.7%.
As to `CC(C)C(C)NC(=O)Nc1nc(-c2ccccc2)ns1` (configuration not stated), the inhibition was 83.1% (active).
Consider `COc1ccc(-c2cc(N)ccc2OC(F)F)cc1`, for which the inhibition is 34.9%.
With `Cc1ccccc1CNc1cccc([N+](=O)[O-])c1` the figure was 35.8%; with `CC(C)(C)C1CCc2c(C(=O)N/N=C\c3ccoc3)csc2C1` (configuration not stated), 79.8% (active); with `CCCc1ccc(CN2CCN(Cc3cccc(F)c3)CC2)o1`, 45.4%.
With `COc1cccc(OCc2n[nH]c(=S)o2)c1` the figure was 79.7% (active).
Consider `CC(C)c1nc(Cn2ccnc2-c2ccc(C3CCCCO3)s2)no1` (configuration not stated), for which the inhibition is -7.76%.
Turning to `COc1ccc2c(=O)c3c(=O)n(-c4ccccc4)c(C)nc3oc2c1`, the inhibition was 12.6%.
To `CN1CCC(=C2c3ccccc3Sc3ccccc32)CC1` belongs 60.1% (active); to `FC(F)(F)c1ccc2c(c1)Oc1sc(Cl)cc1NC2=S`, 92% (active).
Regarding `CCCc1c(C(=O)O)c(C2CC2)nn1-c1ccc(OC)cc1`, the inhibition is 17.7%.
On to `N#CC(=Cc1ccc(Cl)cc1)c1nc(C2CC2)cs1`, for which the inhibition was 20.5%.
As for `Cc1[nH]nc(C(=O)N(Cc2cccc(F)c2)CC2CCCO2)c1Br` (configuration not stated), the inhibition is -6.44%.
`CC(C)(C)OC(=O)Nc1ccc(Nc2cc(-c3ccc(F)c(F)c3)ncn2)cc1`: the inhibition was 16.4%.
With `O=S(=O)(Nc1cc(F)ccc1F)c1cc(Cl)cc(Cl)c1` the figure was 64.2% (active).
With `COc1ccc(-c2cc(C(=O)O)n3nc(C(C)(C)C)cc3n2)cc1` the figure was 53.5% (active); with `O=C1c2cccc(O)c2CCN1Cc1ccc(Br)cc1`, 19.3%; with `CN=c1scc(-c2ccc(F)cc2)n1N=Cc1cccc(Br)c1`, 70.2% (active).
`CC(C)(C)c1ccc(C=NOCc2ccc([N+](=O)[O-])cc2)cc1`: the inhibition is -20.2%.
To `c1ccc(CCc2nc(-c3ccncc3)no2)cc1` belongs “inactive”; to `CCCCC(CC)CNS(=O)(=O)c1cccc(F)c1` (configuration not stated), 45.9%.
For `Cc1cc(NC(=O)C(C)Oc2ccc3c(=O)c(-c4ccccc4)c(C)oc3c2)no1` (configuration not stated), the inhibition was 70.1% (active).
Regarding `CCCc1nc2oc3ccccc3c(=O)c2c(=O)n1-c1ccc(C)cc1`, the inhibition was -28%.
As to `CCc1ccc(OCCCn2c(CO)nc3ccccc32)cc1`, the inhibition was 77% (active).
To `O=C(CNc1ccc2c(c1)OC(F)(F)O2)N1CCc2sccc2C1` belongs -40%; to `C=C(C)CNC(=S)NN=C(C)c1ccc(Cl)s1`, 102% (active).
For the compound `Cc1ccc(-n2ccnc(NCC(C)c3ccccc3)c2=O)cc1C` (configuration not stated), the inhibition was 68.9% (active).
For the compound `CCc1ccc(C(O)c2ncc(-c3ccc(C)cc3)[nH]2)cc1` (configuration not stated), the inhibition was 1.21%.
As to `COc1ccc(N(CC(F)(F)F)C(=O)CCl)cc1`, the inhibition is 84.1% (active).
For `CC(C)c1nnc(NS(=O)(=O)c2ccc(Cl)s2)s1`, the inhibition is -36.5%.
For `Clc1ccc(-n2cccc2CN2CCc3c([nH]c4ccccc34)C2c2ccccn2)nc1` (configuration not stated), the inhibition was 37.9%.
As to `Nc1nc2c3ccccc3nc(-c3ccccc3)n2n1`, the inhibition was 83.3% (active).
With `CC1CCC(N(C)C(=O)NCc2ncc(-c3ccccc3)o2)CC1` (configuration not stated), the inhibition is 76.1% (active).
With `CCC(Sc1ncnc2c1nnn2-c1ccc(OC)cc1)C(=O)OC` (configuration not stated) the figure was -33.3%; with `Fc1ccc(NN=Cc2ccc3c(c2)OCCO3)c(F)c1`, 37%.
Take `Cc1[nH]n2c(=O)cc(C(C)C)nc2c1-c1ccccc1`: the inhibition was 100% (active).
As for `CCc1sc(-c2nnc(CSc3nnc(-c4ccco4)o3)o2)cc1C`, the inhibition was -15.2%.
With `Cc1ccccc1CCNC(=O)Cn1c(-c2cccs2)n[nH]c1=S` the figure was 1.7%; with `Cc1ccc(Cl)cc1NCc1cnc(Cl)s1`, 26.4%; with `O=C(Nc1ccc(Oc2ccccc2F)cc1)C1CCN(C(=O)c2ccncc2)CC1`, 90.8% (active).
With `CCOc1ccccc1OCCOc1ccccc1F` the figure was 88.9% (active); with `Cc1ccc(OCc2cn(-c3ccc(Cl)cc3)nn2)cn1`, 24.1%; with `CCOc1ccc(Oc2ccc(NC(=O)c3ccc(C)s3)cc2)cc1`, 44.9%.
